Rows were chosen to be rich in hits. Some 2.5% of all compounds tested hit in one or more screens of this group.
HTT promoter inh = inhibitors of huntingtin promoter activity; HEK293 HTT promoter firefly luciferase reporter, 24 h; Potency, µM (titrated, usually from 57.5 µM), hits mostly inhibitors; 48,000 compounds, 0.93% hits; AID 1508623; further: nearly all actives have a fitted effect of over 50% in size
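HEK293 luciferase promoter-reporter cells (2,500/well) plated 24 h, then compounds added at up to 57.5 uM final for 24 h at 37 °C. Firefly luminescence by Dual-Glo, normalized to vehicle (0%) and zero RLU (-100%).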
FH mod = Identification of activators of human fumarate hydratase by quantitative high-throughput screening; Fumarate hydratase, mitochondrial (Homo sapiens), P07954; FH coupled MDH/diaphorase resazurin fluorescence, 15 min; Potency, µM (top dose mostly 79.9 µM), usual class: inhibitors; 54,000 compounds, 0.22% hits; further: the screen sought activators but most active calls are inhibition curves; nearly all actives have a fitted effect of over 45% in size
Target sequence (P07954 whole entry, looked up): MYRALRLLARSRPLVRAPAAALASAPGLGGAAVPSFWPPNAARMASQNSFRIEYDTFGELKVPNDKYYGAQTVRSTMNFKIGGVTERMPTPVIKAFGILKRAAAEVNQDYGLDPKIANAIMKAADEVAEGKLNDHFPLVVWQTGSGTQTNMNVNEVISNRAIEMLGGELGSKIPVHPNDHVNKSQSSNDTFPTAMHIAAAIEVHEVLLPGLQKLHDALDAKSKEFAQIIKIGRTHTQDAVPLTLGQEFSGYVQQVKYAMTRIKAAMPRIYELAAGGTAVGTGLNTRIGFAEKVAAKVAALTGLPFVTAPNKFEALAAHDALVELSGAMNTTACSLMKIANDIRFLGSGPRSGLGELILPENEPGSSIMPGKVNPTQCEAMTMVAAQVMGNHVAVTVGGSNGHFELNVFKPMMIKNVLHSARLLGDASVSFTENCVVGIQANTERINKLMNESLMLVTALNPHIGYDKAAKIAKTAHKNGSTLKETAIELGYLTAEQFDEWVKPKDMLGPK
GALK inh = GALK (human) enzyme inhibition; recombinant GALK, Kinase-Glo ATP luminescence, 1 h; Potency, µM (titrated, usually from 57.5 µM), actives largely listed as inhibitors; 44,000 tested, under 10 active; AID 1347072
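Luminescent ATP-depletion readout (Kinase-Glo Plus) after 1 h room-temperature incubation of human GALK (5 nM) with galactose 100 µM and ATP 35 µM, pH 8.0 HEPES/Mg2+ buffer; compounds tested in qHTS format.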
HTT-AS act = HTT-AS promoter activation; HEK293 HTT-AS promoter firefly luciferase reporter, 24 h; response scale: percent change from vehicle, -100% = no light; Potency, µM (highest dose often 57.5 µM), actives largely listed as activators; 48,000 compounds, 0.24% hits; further: nearly all actives have a fitted effect of over 55% in size
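HEK293 cells carrying firefly luciferase reporters were seeded at 2,500 per well in Opti-MEM and cultured for 24 h. They were then treated with compounds at up to 57.5 uM final for 24 h at 37 degrees C before Dual-Glo luminescence readout.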
NTMT1 inh = blocks human N-terminal methyltransferase 1 activity; Potency, µM (titrated, usually from 114 µM), usual class: inhibitors; Q9BV86; AID 1645870; NTMT1 MTase-Glo SAH luminescence, purified enzyme; 59,000 compounds, 2.5% hits; further: nearly all actives have a fitted effect of over 65% in size
NNMT inh = counter-screen for NTMT1 inhibitors: human NNMT inhibition | shares compounds with NTMT1 inh | NNMT MTase-Glo luminescence, SAH detection | Potency, µM (doses to about 57.1 µM), actives largely listed as inhibitors | 120 compounds, 10% hits
Hits are given with their value; 0 = inactive; ? = inconclusive; - = not tested or not shown; ! = repeats disagree. The call rests on the fitted dose curve; in most records, active means well fitted curve in the direction sought with a large enough effect; inconclusive means small, poorly fitted or top-dose-only effect, or another doubt; inactive means no such curve, though single readings can be large; an effect the other way counts as inactive or inconclusive.

SMILES	HTT promoter inh	FH mod	GALK inh	HTT-AS act	NTMT1 inh	others
Cc1ccc(-n2c(/C=C\c3ccc(F)c(F)c3)nc3ccccc3c2=O)c(C)c1	7.1µM	0	0	0	0
N#Cc1cn([C@@H]2O[C@H](CO)[C@H](O)[C@@H]2O)c2ncnc(N)c12	-	0	-	-	8.9µM
CC(C)(NC(=O)O[C@@H]1CN2CCC1CC2)c1csc(-c2ccc(F)cc2)n1	-	-	-	-	0
CN1C(=O)[C@@H](NC(=O)[C@H](CCC(F)(F)F)[C@H](CCC(F)(F)F)C(N)=O)N=C(c2ccccc2)c2ccccc21	-	-	-	-	0
CCOc1ccc(CN(CCc2ccc3c(c2)OCO3)Cc2cccc(OC)c2)cc1	0	0	0	0	0
COP(=S)(OC)SCN1C(=O)c2ccccc2C1=O	0	0	-	0	28µM
COC[C@H]1OC(=O)c2coc3c2[C@@]1(C)C1=C(C3=O)[C@@H]2CC[C@H](O)[C@@]2(C)C[C@H]1OC(C)=O	-	-	-	-	0
Nc1ccccc1C(=O)O	0	0	-	0	0
C[C@H](N)[C@H](O)c1ccc(O)c(O)c1	0	0	-	0	20µM
O=C1C(I)=CC(=C(c2cc(I)c(O)c(I)c2)c2ccccc2C(=O)O)C=C1I	0	?	-	0	14µM
CCOc1ccc(CCNC(=O)c2cc3cnccc3n2Cc2cccc(C)c2)cc1OCC	-	-	-	-	0
CCOc1ccc(CN(CCc2ccc3c(c2)OCO3)Cc2cccc(Br)c2)cc1	0	0	0	0	8.9µM
COc1ccc2c(c1)/C(=C/c1cnc[nH]1)C(=O)N2	-	0	-	-	40µM
CCNC(=O)[C@H]1O[C@@H](n2cnc3c(N)ncnc32)[C@H](O)C1O (some centres not stated)	-	0	-	-	-
Cc1nnc(NC(=O)c2cccn(Cc3cccc(Cl)c3)c2=O)s1	0	0	0	0	0
Nc1ncnc2c1ncn2[C@@H]1O[C@H](COP(=O)(O)CP(=O)(O)OP(=O)(O)O)C(O)[C@H]1O (some centres not stated)	-	0	-	-	-
CCCN1CCc2cc(O)cc3c2[C@H]1Cc1ccc(O)c(O)c1-3	-	14µM	-	-	-
N#Cc1cc2c(nc1SCC(=O)Nc1ccc(OC(F)(F)F)cc1)C1CCN2CC1	28µM	0	0	0	0
CN(C)C(=S)SSC(=S)N(C)C	0	0	-	0	7.9µM
CCOC(=O)c1ccc(NC(=O)CSc2nc3c(cc2C#N)N2CCC3CC2)cc1	0	0	0	0	0
COC(=O)[C@@]12OC[C@]34[C@H]([C@@H](O)[C@@H]1O)[C@@]1(C)CC(=O)C(O)=C(C)[C@@H]1C[C@H]3OC(=O)[C@H](OC(=O)/C=C(\C)C(C)C)[C@@H]24	-	-	-	-	0
CCOc1ccc(NC(=O)c2cccn(Cc3cccc(Cl)c3)c2=O)cc1	16µM	0	0	0	0
CN1CCc2cc(Cl)c(O)cc2[C@H]2c3ccccc3CC[C@@H]21	0	0	-	0	?
C/C=C(\C)C(=O)N[C@@H](c1ccccc1)[C@@H](O)C(=O)O[C@H]1C[C@@]2(O)[C@@H](OC(=O)c3ccccc3)[C@@H]3[C@]4(OC(C)=O)CO[C@@H]4C[C@H](O)[C@@]3(C)C(=O)[C@H](OC(C)=O)C(=C1C)C2(C)C	-	-	-	-	0
Cc1cc(SCc2sc(-c3ccc(C(F)(F)F)c(F)c3)nc2C)ccc1OCC(=O)O	0	?	-	?	71µM!
SMILES	HTT promoter inh	FH mod	GALK inh	HTT-AS act	NTMT1 inh	others
COc1ccc(NC(=O)c2cccn(Cc3ccc(Cl)cc3)c2=O)c(OC)c1	13µM	0	0	0	0
CN1CCc2cc(O)cc3c2[C@H]1Cc1ccc(O)c(O)c1-3	-	14µM	-	-	-
N#Cc1ccc(NC(=O)Nc2nnc(-c3ccncc3)s2)cc1Cl	-	-	-	-	0
C[C@H]1CCC[C@H](O)CCC/C=C/c2cc(O)cc(O)c2C(=O)O1	-	0	-	-	1.4µM	NNMT inh=3.5µM
CCCCCCCCCC(CC)c1ccc(S(=O)(=O)O)cc1 (configuration not stated)	0	?	-	0	10µM
COc1cc(O)c2c(c1)/C=C/C[C@@H](O)[C@@H](O)C(=O)CCC[C@H](C)OC2=O	-	0	-	-	?
O=C(CBr)Nc1ccc(Cl)cc1C(=O)c1ccccc1F	0	0	-	0	14µM
C[C@H]1C2Cc3ccc(O)cc3[C@@]1(C)CCN2CC1CC1	-	0	-	-	-
COc1cc(O)c2c(c1)CCC[C@@H](O)[C@H](O)C(=O)/C=C\C[C@H](C)OC2=O	-	0	-	-	10µM
C=C[C@H]1CN2CCC1C[C@@H]2[C@@H](O)c1ccnc2ccccc12 (some centres not stated)	-	-	-	-	0
Oc1ccc([C@H]2CNCc3c2ccc(O)c3O)cc1O	0	31µM	-	0	2.8µM
CCCCCCCCCCCCCCCC[N+](C)(C)C	?	0	-	0	25µM
CCCN1CCO[C@H]2c3cc(O)ccc3OC[C@@H]21	-	0	-	-	0
CC1(C)CC[C@]2(NC(=O)C(C)(F)F)CC[C@]3(C)[C@H](C(=O)C=C4[C@@]5(C)C=C(C#N)C(=O)C(C)(C)[C@@H]5CC[C@]43C)[C@@H]2C1	-	-	-	-	0
CC1(C)C(=O)N(c2ccc(C#N)c(C(F)(F)F)c2)C(=S)N1Cc1ccc(-c2cn[nH]n2)cc1	-	-	-	-	0

High-throughput results from PubChem BioAssay.
